Compounds with a hit are over-represented: about 2.9% of the library has one in this group of screens.
IP6K1 inh: Primary qHTS assay for small molecule inhibitors of Inositol hexaphosphate kinase 1 (IP6K1) | Inositol hexakisphosphate kinase 1 (Homo sapiens), Q92551 | 140,000 compounds, 0.81% hits | activity change, % (series mostly up to about 58 µM) | IP6K1 kinase, ADP-Glo luminescence, 2 h; active compounds read low; in the data active means activity change below about -25%; further: on the % scale 0 is the no-effect control and ±100 the full control effect
Target sequence (Q92551 whole entry, looked up): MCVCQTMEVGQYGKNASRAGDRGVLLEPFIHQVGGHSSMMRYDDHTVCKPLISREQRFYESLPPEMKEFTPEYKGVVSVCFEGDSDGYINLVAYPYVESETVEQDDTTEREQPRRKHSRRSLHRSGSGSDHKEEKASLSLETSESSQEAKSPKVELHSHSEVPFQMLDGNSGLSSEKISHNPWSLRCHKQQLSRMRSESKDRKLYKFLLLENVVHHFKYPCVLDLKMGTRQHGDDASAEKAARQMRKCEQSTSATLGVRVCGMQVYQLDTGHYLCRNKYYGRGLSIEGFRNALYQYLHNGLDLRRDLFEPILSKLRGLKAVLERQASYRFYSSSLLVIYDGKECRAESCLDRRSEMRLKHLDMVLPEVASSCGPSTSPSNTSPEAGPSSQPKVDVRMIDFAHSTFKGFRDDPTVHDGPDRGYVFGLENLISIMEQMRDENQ
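ADP-Glo luminescence measures ADP made by human IP6K1 during a 2 h RT reaction with ATP/IP6 (mix at 1.3 mM/130 uM); top library doses 57.5 and 19.1 uM final.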
SNCA expr inh: Primary qHTS assay for inhibitors of alpha-synuclein gene (SNCA) expression; Potency, µM (highest dose often 57.2 µM), inactives show at the highest dose activity change, negative = inhibition, most hits filed as inhibitors; HEK-293 SNCA-luciferase knock-in, luminescence, 24 h; 140,000 compounds, 0.17% hits; AID 1671194, 2021;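 further: potency means the concentration at half of the fitted maximal effect; plate controls were DMSO cells for no effect and cell-free wells for full effect; nearly all actives have a fitted effect of over 45% in size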
KDM5B inh: Primary screen for KDM5B Histone Demethylases FDH-coupled qHTS; Lysine-specific demethylase 5B (Homo sapiens), Q9UGL1; KDM5B demethylase, FDH-coupled NADH fluorescence (FDH is formaldehyde dehydrogenase); Potency, µM (doses to about 57.7 µM), usual class: inhibitors; 220,000 compounds, 2.6% hits; AID 1347165, 2019; further: potency means the concentration at half of the fitted maximal effect; 0% is about no effect; nearly all actives have a fitted effect of over 70% in size
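Measured: NADH fluorescence change, 30 min, RT. System: KDM5BΔAP 200 nM final, H3K4me3 peptide, α-KG, Fe(II), ascorbate, NAD⁺ plus FDH, pH 7.5 HEPES. Compounds: titrated, 10 min pre-incubation with enzyme.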
SNCA viab count: GF-AFC viability counterscreen for inhibitors of alpha-synuclein gene (SNCA) expression. HEK-293-SNCA-luc viability, GF-AFC fluorescence, 24 h. Potency, µM (doses to about 57.1 µM), without a hit: at the highest dose activity change, negative = cytotoxicity, actives largely listed as cytotoxic. 150,000 compounds, 0.12% hits;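 further: potency means the concentration at half of the fitted maximal effect; 0% = DMSO-treated cells and -100% = medium-only wells without cells; nearly all actives have a fitted effect of over 30% in size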
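HEK-293-SNCA-luc cells (1500/well) plated 24 h, then exposed 24 h to a dilution series; GF-AFC added 30 min at 37C, fluorescence 405/540 nm; normalised to medium-only and DMSO wells, Hill fit.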
IP6K1 conf: Confirmatory qHTS assay for small molecule inhibitors of Inositol hexaphosphate kinase 1 (IP6K1); 1,200 compounds, 13% hits; recombinant IP6K1 kinase, ADP-Glo luminescence, 2 h; Potency, µM (series often up to 49 µM), inactives show at the highest dose activity change, negative = inhibition, most hits filed as inhibitors; shares compounds with IP6K1 inh; AID 1645852, 2021; further: potency means the concentration at half of the fitted maximal effect; on the % scale 0 is the no-effect control and ±100 the full control effect; nearly all actives have a fitted effect of over 65% in size
The depositor's hits bear a star; i = inactive; ? = inconclusive; · = no result shown; [ ] = another dose, or the depositor's remark. Unless noted, the call rests on the fitted dose curve; in most records, active means well fitted curve in the direction sought with a large enough effect; inconclusive means small, poorly fitted or top-dose-only effect, or another doubt; inactive means no such curve, though single readings can be large; an effect the other way counts as inactive or inconclusive.

SMILES	IP6K1 inh	SNCA expr inh	KDM5B inh	SNCA viab count	IP6K1 conf
CC(C)NC(=O)N1CCCCCC1CN1CCCC1 (centres undefined)	-9	20%	?	4%	·
Cc1ccc(NC(=O)C(C)Sc2ncnc3c2sc2nc4c(cc23)COC(C)(C)C4)cc1 (centres undefined)	·	·	i	·	·
COc1ccc(S(=O)(=O)N2CC(c3nc(-c4ccncc4)no3)C2)cc1	23	21%	·	-12%	·
COc1c(Cl)cc(C(=O)Nc2cc(-c3nc4ccccc4[nH]3)ccc2C)cc1Cl	-4	?	?	-17%	·
CCn1nccc1C(=O)N1CCCC(c2nn(C)c(=O)n2C(C)C)C1 (centres undefined)	-2	-10%	i	2%	·
COc1ccc(CN2C[C@H]3CN(Cc4cnn(C)c4)CCN3C2=O)cc1	-30*	-6%[87.6 µM]	?	9%[87.6 µM]	?
Cc1ccc(CNC(=O)N2CCc3c(nc4cc(-c5ccccc5Cl)[nH]n4c3=O)C2)cc1	23	?	?	6%	·
Cc1ccc(OCC(=O)Nc2ccc3nc(SCCOc4ccccc4)sc3c2)cc1	-27*	33%	i	1%	0%
CCOC(=O)N1CCN(Cc2nc3cc(NC(=O)c4ccccc4Cl)ccc3n2C(C)C)CC1	-25*	-29%	?	-8%	-12%
CNC(=O)CN1c2ccc(F)cc2-c2ccccc2S1(=O)=O	·	·	i	·	·
Cn1cnc2cc(-c3ccc(F)cc3)cc(C(=O)NCCc3cnc[nH]3)c21	-31*	-28%[87.6 µM]	?	-2%[87.6 µM]	?
Cc1ccccc1CNC(=O)c1sc2ncnc(N(C)C3CCCCC3)c2c1C	-28*	3%	?	-5%	-17%
CC(C)CC(C)NC(=O)c1ccc(CN2C(=O)NC3(CCS(=O)(=O)CC3)C2=O)cc1 (centres undefined)	0	5%	i	5%	·
Cc1noc2c(-c3cccnc3NCc3cccnc3)cc(-c3ccccc3)nc12	-15	-10%[87.6 µM]	?	-3%[87.6 µM]	·
COc1ccc(CC(=O)N2CCC3(CCCN(CC4CCC4)C3=O)C2)cc1 (centres undefined)	0	20%	i	-12%	·
COc1ccc(-c2ccc3nnc(CNC(=O)c4nccc5ccccc45)n3n2)cc1	-3	-13%	?	-9%	·
C[C@H]1[C@@H]2[C@@H](O)C([C@H](C)C(=O)NCc3ccco3)CC[C@@]2(C)CC[C@@H]1NC(=O)CC(C)(C)C (some centres undefined)	4	-29%	?	0%	·
Cc1cccc2sc(N(CCN(C)C)C(=O)c3ccc4c(c3)OCCO4)nc12	-35*	-9%	?	6%	13%
O=C(CS)Nc1ccccc1	-27*	32%[25.6 µM]	·	?	?
CCCc1nnc(C[C@@H]2C[C@@H](C(C)C)[C@H](CN3CCC(CO)CC3)C=C2C)o1	-3	-27%[87.6 µM]	i	-5%[87.6 µM]	·
C/C(=C\C(=O)C[C@@]12C(=O)O[C@]3(C)CC[C@H]1C[C@H]23)C(N)=O	18	·	·	1%	·
CCOC(=O)c1ccc(NC(=O)CSc2nc3cc4ccccc4cc3[nH]2)cc1	-26*	-2%	?	-6%	15%
S=C(NCCc1c[nH]c2ccccc12)Nc1ccc(Br)cc1	·	·	i	·	·
O=C(c1cc(-c2ccccc2F)cc2c1OCCN2Cc1cccnc1)N1CCCC1	-16	11%[87.6 µM]	?	?	·
CCN(CC)c1ccc(C(=C2C=CC(=[N+](CC)CC)C=C2)c2cc(S(=O)(=O)O)ccc2S(=O)(=O)[O-])cc1	-51*	-8%[25.6 µM]	·	-26%[23.9 µM]	?
SMILES	IP6K1 inh	SNCA expr inh	KDM5B inh	SNCA viab count	IP6K1 conf
CN(Cc1cccnc1)Cc1nc(C2(O)CCN(Cc3ccccc3C(F)(F)F)CC2)cs1	0	-23%	i	4%	·
Fc1cc(F)cc(CNc2ncncc2-c2nc(-c3ccccc3)no2)c1	2	-10%	?	8%	·
CCCn1c(C)cnc1CC1CCCN(S(=O)(=O)c2cccs2)C1 (centres undefined)	2	-1%	i	-2%	·
CC(=O)Nc1ccc(Nc2ncnc3c2cnn3C)cc1	-3	241%	i	8%	·
CCN(CC)S(=O)(=O)c1ccc2c(c1)cc(C(=O)NC(C)Cc1ccco1)n2C (centres undefined)	·	·	i	·	·
O=Cc1cccc(-c2cccc(C(F)(F)F)c2)c1	-36*	2%[87.6 µM]	i	-2%[87.6 µM]	?
C1CNC(c2nc(CCOCC3CCOCC3)no2)C1 (centres undefined)	24	1%	i	5%	·
CC1(C)CC(CC(N)=O)CC(C)(C)N1	·	·	i	·	·
CCn1c(C(=O)N(C2CC2)C2CC2)cc2c3c(ncn3C)c(Nc3cc(C)n(C)n3)nc21	-7	10%	·	?	-2%
Cc1ccc(-c2cc(C(=O)NCc3c(C)cc(C)[nH]c3=O)c3c(c2)N(C)CCO3)cc1	-22	3%[87.6 µM]	?	2%[87.6 µM]	·
